{"source": "PubChem BioAssay AID588676", "about": "(Johns Hopkins Ion Channel Center, 2011)", "note": "The whole screen tested about 310,000 compounds, of which about 3,900 (1.3%) were called active.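 How the source made its calls: active means calcium-response B-score plate-corrected more than 3 library SD below zero, starting fluorescence within 5 deviations, no agonist response on first addition; inactive means the rest.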 For the sample, actives were picked, then their nearest neighbours and some compounds at random. A structure can be active in one record and inactive in another.", "data": [{"target": "Mas-related G-protein coupled receptor member X1 (Homo sapiens) (UniProt Q96LB2)", "sequence (Q96LB2 whole entry, looked up)": "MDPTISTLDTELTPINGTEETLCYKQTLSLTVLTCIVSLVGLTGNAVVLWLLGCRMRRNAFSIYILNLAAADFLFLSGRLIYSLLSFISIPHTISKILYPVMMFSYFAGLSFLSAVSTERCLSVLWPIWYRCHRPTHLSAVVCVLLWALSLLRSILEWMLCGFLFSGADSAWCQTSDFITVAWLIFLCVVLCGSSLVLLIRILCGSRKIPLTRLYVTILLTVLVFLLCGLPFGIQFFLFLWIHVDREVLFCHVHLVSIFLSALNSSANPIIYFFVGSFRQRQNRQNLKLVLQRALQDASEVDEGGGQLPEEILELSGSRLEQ", "experiment": "blockade of BAM8-22-evoked MrgX1 calcium response – HEK293 cells, Fluo-4 calcium flux, primary screen (AID 588676);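 on B-score: peak minus trough fluorescence over baseline after final BAM8-22 challenge near maximal dose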", "conditions": "Fluo-4, BAM8-22 antagonism, at 10 µM; active compounds read low", "values": [{"compound": "CCCCN(C(=O)CCNC(=O)NC12CC3CC(CC(C3)C1)C2)c1c(N)n(CCCC)c(=O)[nH]c1=O", "B-score": "inactive"}, {"compound": "O=C1c2ccccc2C(Nc2ccc3c(c2)OCCO3)N1Cc1ccco1", "note": "(centres undefined)", "B-score": "inactive"}, {"compound": "c1ccc(-c2cc3c(NCC4COc5ccccc5O4)ncnc3s2)cc1", "note": "(centres undefined)", "B-score": "inactive"}, {"compound": "CNC(=O)c1cccc2nc3ccccc3nc12", "B-score": "inactive"}, {"compound": "Cc1cc(=O)n2c3c(cccc13)CCC2", "B-score": "inactive"}, {"compound": "COc1ccc(N2CCN(CCCNC(=O)C3CCN(S(=O)(=O)N4CCOCC4)CC3)CC2)cc1", "B-score": "inactive"}, {"compound": "COC(=O)c1sc(-c2ccc(C(C)(C)C)cc2)cc1NC(=O)/C=C/C(=O)O", "B-score": "-9.91 (active)"}, {"compound": "COc1ccc(NC(=S)N2N=CCC2c2ccccc2)cc1", "note": "(centres undefined)", "B-score": "-7.31 (active)"}, {"compound": "CCCN1CC=C2C(C#N)=C(N)C(C#N)(C#N)C(c3cc(OC)ccc3OC)C2C1", "note": "(centres undefined)", "B-score": "-7.07 (active)"}, {"compound": "CCc1cc2c(SCC(=O)Nc3ncc(Cl)c(C)c3Cl)ncnc2s1", "B-score": "-4.97 (active)"}, {"compound": "COc1cc2c(cc1OC)C(Nc1ccc(S(N)(=O)=O)cc1)=NC(C)(C)C2", "B-score": "inactive"}, {"compound": "CCOc1cc(/C=C2/N=C(c3ccc(C(C)(C)C)cc3)OC2=O)cc(Cl)c1OS(C)(=O)=O", "B-score": "inactive"}, {"compound": "COc1cccc(N(Cc2nnc3n2CCCCC3)C(=O)Nc2ccccc2F)c1", "B-score": "inactive"}, {"compound": "CCCOc1ccc(NC(=O)CC2C(=O)N(C)C(=S)N2Cc2ccc3c(c2)OCO3)cc1", "note": "(centres undefined)", "B-score": "inactive"}, {"compound": "Cc1c(Br)c([N+](=O)[O-])nn1CC(=O)Nc1sc2c(c1C(=O)OC(C)C)CCC(C)C2", "note": "(centres undefined)", "B-score": "inactive"}, {"compound": "O=C(Nc1cccc([N+](=O)[O-])c1)N1CCc2ccccc2C1", "B-score": "inactive"}, {"compound": "CCc1nnc(NC(=O)c2sc3nc(C)cc(COC)c3c2N)s1", "B-score": "inactive"}, {"compound": "N#CC1=C(N)C(C#N)(C#N)[C@H](c2ccsc2)[C@H]2COCC=C12", "B-score": "inactive"}, {"compound": "CC(C)OCCCNC(=O)c1cc(Sc2ccc(F)cc2)nc2ccccc12", "B-score": "inactive"}, {"compound": "Cc1ccc(C(C(=O)NC2CCCCC2)N(C(=O)c2csnn2)C2CC2)o1", "note": "(centres undefined)", "B-score": "-7.09 (active)"}, {"compound": "Cc1ccc(CNC(=O)CCNS(=O)(=O)c2ccc(Br)s2)cc1", "B-score": "inactive"}, {"compound": "CCOC(=O)C1CCN(C(=O)COC(=O)C2CCN(S(=O)(=O)c3ccc4c(c3)OCCO4)CC2)CC1", "B-score": "inactive"}, {"compound": "CC(C)c1ccc2c(c1)c(SC(C)(C)C)c(CC(C)(C)C(=O)O)n2Cc1ccc(Cl)cc1", "B-score": "-4.82 (active)", "outcome": "inactive"}, {"compound": "CCOc1cc(C(=O)Nc2c(C)ccc3nsnc23)cc(OCC)c1OCC", "B-score": "inactive"}, {"compound": "COc1cccc(N(CC(=O)Nc2cccc(N(C)S(C)(=O)=O)c2)S(C)(=O)=O)c1", "B-score": "inactive"}, {"compound": "Cc1ccccc1S(=O)(=O)N1[C@@H](c2cccc(Cl)c2)C(C(=O)O)=CC[C@H]1c1ccc(Cl)cc1", "B-score": "inactive"}, {"compound": "Fc1cccc(Cc2noc(CN3CCN(c4cnccn4)CC3)n2)c1", "B-score": "inactive"}, {"compound": "Cc1cccc(NC(=O)N(Cc2cc3cc(C)cc(C)c3[nH]c2=O)CC2COCCO2)c1", "note": "(centres undefined)", "B-score": "inactive"}, {"compound": "C#CCOCCOCCOCCNc1nc(N2CCN(C(=O)CCCCCCCCCCNC(=O)[C@H]([C@@H](C)CC)n3cc(CCCCN=C(N)N)nn3)CC2)nc(N2CCN(C(=O)CCCCCCCCCCNC(=O)[C@H](CO)n3cc(CCCSC)nn3)CC2)n1", "B-score": "inactive"}, {"compound": "CCc1cc(=O)oc2cc(C)cc(OC(C)C(=O)O)c12", "note": "(centres undefined)", "B-score": "inactive"}, {"compound": "O=C(CN1CCN(c2ccccn2)CC1)NC1CCCCC1", "B-score": "-5.03 (active)"}, {"compound": "COc1cc(SC#N)ccc1N=Cc1c(C)[nH]n(-c2ccc(C)cc2)c1=O", "B-score": "inactive"}, {"compound": "CNC(=O)c1[nH]cnc1C(=O)N[C@@H](CC(C)C)C(=O)OC(C)(C)C", "B-score": "inactive"}, {"compound": "CCCN(CC(=O)Nc1ccc(C(N)=O)cc1)CC(=O)Nc1ccccc1C", "B-score": "inactive"}, {"compound": "CN(C)CCn1c(=S)[nH]c2ccc(Cl)cc2c1=O", "B-score": "-7.49 (active)"}, {"compound": "C/C(=N/NC(=O)CC(=O)N/N=C(\\C)c1ccc([N+](=O)[O-])cc1)c1ccc([N+](=O)[O-])cc1", "B-score": "inactive"}, {"compound": "CCOC(=O)[C@H]1CCC[C@@H](NS(=O)(=O)c2ccc(NC(C)=O)cc2)C1", "B-score": "inactive"}, {"compound": "CCOc1ccc(CCNC(=O)COC(=O)c2ccc(F)c(S(=O)(=O)N3CCOCC3)c2)cc1OCC", "B-score": "-5.64 (active)"}, {"compound": "COc1ccc(N2CC(NS(=O)(=O)c3ccc4ccccc4c3)CC2=O)cc1", "note": "(centres undefined)", "B-score": "inactive"}, {"compound": "S=C(NCc1ccc(Cl)cc1)NC1CCCCC1", "B-score": "inactive"}, {"compound": "CCOC(=O)Nc1ccc2c(c1)N(C(=O)CCCl)c1ccccc1[S@]2=O", "B-score": "inactive"}, {"compound": "O=C(Nc1ccc(Br)cc1F)C1CC(=O)N(C2CCCCC2)C1", "note": "(centres undefined)", "B-score": "-6.01 (active)"}, {"compound": "COc1ccc(C(=O)N(Cc2ccc(N(C)C)cc2)C2CCS(=O)(=O)C2)cc1", "note": "(centres undefined)", "B-score": "inactive"}, {"compound": "Cc1cnc(CN(C)C(=O)CC2C(=O)NCCN2Cc2cccc(F)c2F)[nH]1", "note": "(centres undefined)", "B-score": "inactive"}, {"compound": "Cc1cc(Cl)ccc1NC(=S)NCCCN1CCCC1=O", "B-score": "inactive"}, {"compound": "C/C=C/C=C/C(=O)OCC(=O)Nc1ccc(Cl)cc1", "B-score": "inactive"}, {"compound": "O=C(Nc1ccc(Cl)cc1)C1c2cccc[n+]2CC(=O)N1Cc1ccc2c(c1)OCO2", "note": "(centres undefined)", "B-score": "-6.48 (active)"}, {"compound": "O=S(=O)(NC1CCCCC1N1CCCCC1)c1ccc(Cl)cc1", "note": "(centres undefined)", "B-score": "inactive"}, {"compound": "O=C(NN1C(=O)C2C3C=CC(C3)C2C1=O)c1ccco1", "note": "(centres undefined)", "B-score": "-9.57 (active)"}, {"compound": "Cc1ccc(C)c(N2CCN(C(=O)Cn3ncn4cccc4c3=O)CC2)c1", "B-score": "inactive"}, {"compound": "CCNC(=O)c1c(O)c2cccc3c2n(c1=O)CC3", "B-score": "-5.85 (active)"}, {"compound": "COc1ccccc1C(=O)N/C(=C/c1ccco1)C(=O)Nc1ccc(C(=O)O)cc1", "B-score": "inactive"}, {"compound": "Cc1ccccc1OCC(=O)Nc1nc(C)c(C(=O)N(C)C)s1", "B-score": "inactive"}, {"compound": "CCOc1ccc(NC(=O)COc2ccc(C(=O)NC3CCCc4ccccc43)cc2OC)cc1", "note": "(centres undefined)", "B-score": "inactive"}, {"compound": "Cc1ccccc1NC(=O)CCOc1ccccc1", "B-score": "inactive"}, {"compound": "NS(=O)(=O)c1ccc(NC(=S)Nc2ccc(Br)c(Cl)c2)cc1", "B-score": "-5.41 (active)"}, {"compound": "COc1cccc2sc(N(CCCN(C)C)C(=O)C(c3ccccc3)c3ccccc3)nc12", "B-score": "-7.14 (active)"}, {"compound": "Cc1cccc(NC(=O)COc2ccccc2C)n1", "B-score": "-4.62 (active)"}, {"compound": "COc1cccc(CNC(=O)C2CC(=O)N(C3CCCCCCC3)C2)c1", "note": "(centres undefined)", "B-score": "inactive"}, {"compound": "Cc1nc2ccccc2nc(C)c1=NOCc1ccc(Cl)cc1Cl", "B-score": "inactive"}, {"compound": "COc1ccc(N2C(=O)C(CC(=O)Nc3ccccc3)N(Cc3ccc(OC)c(OC)c3)C2=O)cc1", "note": "(centres undefined)", "B-score": "inactive"}, {"compound": "Cc1cccc(N2CC(C(=O)Nc3ccccc3N3CCCC3)CC2=O)c1C", "note": "(centres undefined)", "B-score": "inactive"}, {"compound": "O=C(CSc1c2c(nc3ccc(Cl)cc13)CCCC2)NCc1ccco1", "B-score": "-6.85 (active)"}, {"compound": "Cc1cc(Br)ccc1NC(=O)c1cnc(N2CCN(c3ccccn3)CC2)c2ccccc12", "B-score": "-5.72 (active)"}, {"compound": "O=C(N/N=C/c1ccc([N+](=O)[O-])o1)c1cccc(S(=O)(=O)N2CCOCC2)c1", "B-score": "inactive"}, {"compound": "CCOCCOCCC(C(=O)O)P(=O)(c1ccccc1)c1ccccc1", "note": "(centres undefined)", "B-score": "inactive"}, {"compound": "O=S(=O)(NC1CCCC1)c1ccc(-n2cnnn2)cc1", "B-score": "inactive"}, {"compound": "CC1(C)Cc2cccc(OCC(=O)NCc3ccccc3)c2O1", "B-score": "inactive"}, {"compound": "FC(F)(F)c1nc2ccccc2nc1N/N=C/c1ccc(Cl)cc1", "B-score": "inactive"}, {"compound": "C/C(CC(=O)NC(C)(C)C)=N\\NC(=O)c1ccco1", "B-score": "inactive"}, {"compound": "Clc1ccc(Nc2nc(-c3cccs3)cs2)nc1", "B-score": "inactive"}, {"compound": "CCOc1cc(S(=O)(=O)NCc2ccc3c(c2)OCO3)ccc1F", "B-score": "inactive"}, {"compound": "O=C(Nc1ccc(Cl)cc1)Nc1ccc(Oc2cccnc2)nc1", "B-score": "-7.03 (active)"}, {"compound": "CCCC(=O)N1CCC(CCC(=O)NC2CC2)CC1", "B-score": "inactive"}, {"compound": "CNC(=S)N1CCN(c2ccccn2)CC1", "B-score": "inactive"}, {"compound": "C1=C(N2CCOCC2)/C(=C/c2nc3ccccc3[nH]2)CC1", "B-score": "-5.3 (active)"}, {"compound": "O=c1[nH]c(=O)c2nc3ccccc3nc2[nH]1", "B-score": "-4.56 (active)"}, {"compound": "O=C(CN1CCN(c2ccc(Cl)cc2)CC1)c1ccccc1", "B-score": "inactive"}, {"compound": "CC1(C)CC(N2CCN(C(c3ccccc3)c3ccccc3)CC2)=CC(=[N+]2CCCCC2)C1", "B-score": "-4.89 (active)"}, {"compound": "N#Cc1cccc(CN2CCC(=O)N([C@H](CO)c3ccccc3)CC2)c1", "B-score": "inactive"}, {"compound": "O=C(COC(=O)c1cc(-c2cccs2)nn1-c1ccccc1)Nc1cc([N+](=O)[O-])ccc1Cl", "B-score": "inactive"}, {"compound": "Cc1nc(N=C(N)N)nc2c(C)cccc12", "B-score": "inactive"}, {"compound": "O=C(c1c(F)cccc1Cl)N1CCN(S(=O)(=O)c2ccc3c(c2)OCCCO3)CC1", "B-score": "inactive"}, {"compound": "CCOc1ccc(CN2CCC(n3nccc3NC(=O)C3CC3)CC2)cc1CO", "B-score": "inactive"}, {"compound": "CCc1nnc(NC(=O)c2cccc(S(=O)(=O)N(C)c3ccc(OC)cc3)c2)s1", "B-score": "inactive"}, {"compound": "O=C(NCc1ccncc1)NC12CC3CC(CC(C3)C1)C2", "B-score": "inactive"}, {"compound": "Oc1cc(O)c2c(c1)OC(c1ccc(O)c(O)c1)C(O)C2", "note": "(centres undefined)", "B-score": "inactive"}, {"compound": "O=C(CN1CCN(c2ccccn2)CC1)Nc1ccc(Br)cc1", "B-score": "inactive"}, {"compound": "Nc1[nH][nH]c(=O)c1N=Nc1ccc2c(c1)OCO2", "B-score": "inactive"}, {"compound": "CCOC(=O)C1CCN(C(=O)CN2C(=O)c3cccnc3Oc3ccc(C)cc32)CC1", "B-score": "inactive"}, {"compound": "CCCC(=O)Nc1ccc2c(c1)nc(CCNC(=O)c1ccco1)n2C", "B-score": "inactive"}, {"compound": "CCc1nn(-c2cc(Oc3cccc4ccccc34)nc(-c3ccccc3)n2)c(N)c1C#N", "B-score": "inactive"}, {"compound": "Cc1c(CC(=O)NCC(=O)NCC(=O)O)c(=O)oc2cc3oc4c(c3cc12)CCCC4", "B-score": "inactive"}, {"compound": "O=C(NCC(c1cccs1)N1CCOCC1)c1cc(Cl)ccc1[N+](=O)[O-]", "note": "(centres undefined)", "B-score": "inactive"}, {"compound": "O=C(c1cc(-c2ccc(Cl)s2)nc2ccccc12)N1CCOCC1", "B-score": "inactive"}, {"compound": "CCOc1ccc(S(=O)(=O)Nc2ccc(C(=O)NCCCN3CCCC3=O)cc2)cc1", "B-score": "-9 (active)"}, {"compound": "O=C(CSc1nncn1-c1cccnc1)N1CCOCC1", "B-score": "-5.04 (active)"}, {"compound": "O=[N+]([O-])c1ccc(Oc2ccc(F)cc2Br)c2ccncc12", "B-score": "inactive"}, {"compound": "Cc1nn(-c2ccccc2)c(C)c1NC(=O)COC(=O)c1cc(Cl)ccc1O", "B-score": "inactive"}, {"compound": "CC(=O)N1CCC(C(=O)OCc2ccc(Cl)cc2)(c2ccccc2)CC1", "B-score": "inactive"}, {"compound": "c1cc(-n2cnnn2)ccc1NC1=NCCC1", "B-score": "-5.5 (active)"}, {"compound": "COc1ccc(/C(O)=C2/C(=O)C(=O)N(CC3CCCO3)C2c2ccc(OC)c(OC)c2)cc1", "note": "(centres undefined)", "B-score": "inactive"}, {"compound": "CC(C)N(Cc1ccccc1)C(=O)COC(=O)c1ccccc1SCC(=O)N1CCCC1", "B-score": "inactive"}]}]}
